# Assay outcomes from PubChem BioAssay.
# A selection: hits, their analogues and other compounds. The true share with any hit is near 6.7%.
# Mtb FBA inh: Mtb FBA enzyme inhibitors, primary screen, biochemical, fluorescence, strain H37Rv; purified M. tuberculosis FBA, fluorescence read-out; inhibition, % at 1 µM; 360,000 compounds, 2.3% hits;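 also: 0% = vehicle and 100% = reference inhibitor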
# GDH-TPI counter-1: GDH-TPI coupling enzyme inhibitors, primary screen, artefact control for M. tuberculosis FBA inhibitor project, biochemical, absorbance, full deck; GDH-TPI coupled enzyme counterscreen, NADH absorbance; inhibition, % at 4.8 µM; 360,000 compounds, 1.2% hits; in the data active = inhibition above about 30%;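 also: 0% = DMSO wells and 100% = wells lacking the enzyme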
# BoNT-A LC inh2: BoNT/A light chain protease inhibitors, primary screen, biochemical, flow cytometry, MLPCN library | Botulinum neurotoxin type A light chain protease (Clostridium botulinum A str. ATCC 3502) | multiplex microsphere protease substrate cleavage | inhibition, % at 10 µM | 360,000 compounds, 0.17% hits; in the data active = inhibition above about 30%; inconclusive = no clear call, values can overlap the other calls; also: plate controls were buffer without enzyme for full effect and enzyme alone for no effect
# Anthrax LF prot: Bacillus anthracis LF protease inhibitors, primary screen, biochemical, multiplex microsphere, MLPCN library; Lethal factor (Bacillus anthracis), P15917; multiplex microsphere protease cleavage assay; inhibition, % at 10 µM; 360,000 compounds, 0.12% hits; AID 588501, 2011; in the data active = inhibition above about 30%; inconclusive = no clear call, values can overlap the other calls; also: plate controls were buffer without enzyme for full effect and enzyme alone for no effect
# Bead autofluor: counter-screen for toxin protease inhibitors: compound fluorescence; compound autofluorescence counterscreen, microsphere flow cytometry; hits give high values; fluorescence intensity (test concentration not listed); 360,000 compounds, 3.1% hits; AID 624483; in the data active = fluorescence intensity above about 16000; inconclusive = no clear call, values can overlap the other calls
# BoNT F protease: BoNT/F light chain protease inhibitors, primary screen, biochemical, flow cytometry, MLPCN library | Botulinum neurotoxin type F light chain protease (Clostridium botulinum) | Multiplex microsphere protease cleavage assay | inhibition, % at 10 µM | 360,000 compounds, 0.22% hits | AID 588497, 2011; in the data active = inhibition above about 35%, passing the limit was not always enough; inconclusive = no clear call, values can overlap the other calls; also: plate controls were buffer without enzyme for full effect and enzyme alone for no effect
# Mtb FBA inh conf: M. tuberculosis aldolase blockers, biochemical, fluorescence, strain H37Rv, confirmation | shares compounds with Mtb FBA inh | purified M. tuberculosis FBA, fluorescence read-out | inhibition, % at 1 µM | 5,600 compounds, 78% hits;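 also: 0% = vehicle wells and 100% = reference inhibitor wells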
# GDH-TPI counter-2: GDH-TPI coupling enzyme inhibitors, artefact control for M. tuberculosis FBA inhibitor project, biochemical, fluorescence, high throughput; 5,600 compounds, 81% hits; GDH-TPI coupled enzyme counterscreen; shares compounds with Mtb FBA inh; inhibition, % at 1 µM; in the data active = inhibition above about 10%
# Numbers without * were called inactive; ? = inconclusive; . = not tested or not shown; + = active, no number. Rule as the data show it, unless noted: active = inhibition above about 27%; inactive = the rest.
SMILES,Mtb FBA inh,GDH-TPI counter-1,BoNT-A LC inh2,Anthrax LF prot,Bead autofluor,BoNT F protease,Mtb FBA inh conf,GDH-TPI counter-2
CC(=O)OCC(=O)Nc1ccc(Cl)cc1Cl,0.8,3.8,-0.5,-1.8,3384,-4.7,.,.
CNc1cc(-c2cccc(OC)c2F)nc2ccnn12,109.1*,7.1,-0.6,-5.8,3856,-1.5,89.5*,62.4*
Nc1cc(OC(=O)c2ccco2)nn1S(=O)(=O)c1ccc(F)cc1,29.7*,-5.2,1.2,-0.4,3724,9.2,+,141.8*
O=C(CCCn1c(=O)oc2ccccc21)N1CCN(c2ccc(F)cc2)CC1,4.4,-2.4,-0.6,2.5,4736,-2.2,.,.
CCCc1cc(=O)n2c(nc3ccccc32)[nH]1,47.2*,13.8,-0.9,-7.9,3839,-27.6,4.1,-5.0
COc1ccc(-c2c3c(=O)n(C)c(=O)n(C)c3cn2-c2ccc(O)cc2)cc1,45.4*,4.6,0.8,2.6,5770,3.2,+,188.5*
CCS(=O)(=O)NCc1ccc2c(c1)cc(C)n2C,-1.8,1.9,10.4,-72.5,4442,-115.9,.,.
COc1ccc(CNS(=O)(=O)c2ccc(OC)cc2)cc1,3.2,4.2,-1.2,-2.6,2583,-18.1,.,.
CCOC(=O)c1c(C)n(-c2ccc(F)cc2)c2ccc(O)cc12,35.0*,-2.8,-2.9,1.6,4131,-13.2,43.7*,24.4*
CC(C)Cn1c(-c2cccs2)nc2ccccc21,50.8*,4.6,0.8,0.2,4284,22.3,+,151.9*
O=C(COC(=O)c1ccco1)NC(c1ccccc1)c1ccccc1,5.3,4.5,-0.2,2.1,3486,-5.7,.,.
CCOC(=O)/C=C1\Nc2ccccc2OC1=O,1.6,1.1,-1.0,-1.6,2499,2.9,.,.
Cc1onc(-c2ccccc2)c1C(=O)Nc1nc2c(s1)CCCC2,0.1,-10.7,0.7,9.0,8517,-3.0,.,.
O=C(CSc1cccc2cccnc12)N1CCCC1,32.8*,5.4,-0.2,1.5,2800,-7.5,140.5*,107.6*
CCOc1ccc2nc(NCCCNS(=O)(=O)c3ccc(F)cc3)c(C#N)cc2c1,39.9*,7.8,18.5,10.7,8433,-5.6,0.0,-3.1
CC(=O)COc1ccc2c3c(c(=O)oc2c1)CCCC3,69.7*,2.6,0.1,2.4,9765,-0.6,33.5*,35.1*
Cc1csc2nc(=O)c3ccccc3n12,49.3*,5.3,0.9,-2.6,10868,8.5,+,174.6*
CN(C)S(=O)(=O)n1cc(/C=C(\NC(=O)c2ccccc2F)C(=O)NCCN2CCOCC2)c2ccccc21,4.2,11.5,-0.3,-3.5,3079,-0.4,.,.
Cc1nc2ccc(NC(=O)Cc3cccc(F)c3)cc2s1,3.5,0.6,-0.2,8.2,4045,-1.3,.,.
Cc1ccc(C(=O)c2c[nH]c(C(=O)NCCCN3CCOCC3)c2)cc1,-1.1,-2.9,0.1,0.4,8723,-9.4,.,.
CCOc1ccc(NC(=O)c2ccc(CC)s2)c([N+](=O)[O-])c1,-4.3,6.9,0.4,-4.6,3321,-2.5,.,.
CCOC(=O)c1cnn(-c2ncnc3sc(C)c(C)c23)c1N,76.9*,5.7,-0.1,1.5,3844,-4.1,84.1*,65.9*
CCCCn1c(=O)nc2n(-c3ccccc3C)c3ccccc3cc-2c1=O,60.6*,7.4,6.2,7.6,2557,2.8,+,+
CCOCCCNC(=S)NCCCNc1nc2cc3c(cc2cc1C#N)OCO3,65.5*,18.3,-1.4,-4.3,13247,-17.5,188.1*,153.0*
Cc1cc(C)c2cc(C#N)c(NCCCNC(=O)c3cccnc3)nc2c1,46.7*,9.9,0.7,-2.8,4024,1.9,31.8*,30.2*
SMILES,Mtb FBA inh,GDH-TPI counter-1,BoNT-A LC inh2,Anthrax LF prot,Bead autofluor,BoNT F protease,Mtb FBA inh conf,GDH-TPI counter-2
Cc1coc2c(C)c3oc(=O)c(CCC(=O)N[C@H](C(=O)O)C(C)C)c(C)c3cc12,22.1,19.6,-0.6,-4.8,3171,-5.4,.,.
COc1ccccc1Cn1c(/C=C/c2ccccc2)nc2ccccc21,64.8*,14.3,-0.1,-2.1,2786,-3.4,97.9*,76.6*
CCN1CCN(c2cc3c(nn2)Oc2ccccc2N3C)CC1,73.3*,8.3,-0.1,-0.2,2417,-6.8,4.9,-5.2
CNc1cccc(-c2ccccc2CO)n1,12.8,-2.2,0.1,7.0,3735,4.5,.,.
Nc1ccc(-c2nc3ncccc3o2)c(Cl)c1,91.5*,47.1*,-1.0,2.1,2121,-12.5,0.9,2.9
COc1ccc(C2CC(c3ccccc3)=NN2c2ccc(N)cc2)cc1 (stereo unspecified),-0.1,15.3,0.4,-6.6,2788,-31.4,.,.
COc1ccc2cc(C(=O)C3CCCN(C(=O)c4cnccn4)C3)ccc2c1 (stereo unspecified),88.5*,12.8,-0.1,-3.6,3384,1.1,54.9*,45.2*
COc1cc2c(cc1OC)/C(=C/c1ccc(Cl)cc1)C(=O)OC2,-5.5,15.7,-0.7,0.5,2412,0.9,.,.
Nc1ccc2c(c1)nnn2-c1ccccc1,30.6*,-7.2,-0.3,-6.3,4530,2.2,190.3*,151.6*
CCNC(=O)/C(C#N)=C/c1c(N2CC(C)OC(C)C2)nc2ccccn2c1=O (stereo unspecified),3.3,27.2,1.3,3.8,9966,5.4,.,.
COc1ccc(/C=N/Nc2cc(C)nc(NS(=O)(=O)c3ccc(C)cc3)n2)cc1,0.3,26.4,-0.9,-0.3,2481,-1.9,.,.
Cc1cc(C)c(S(=O)(=O)N2CCCC(C(=O)NCc3ccccn3)C2)c(C)c1 (stereo unspecified),2.8,6.0,2.8,-16.0,3911,11.5,.,.
CC(=O)NN1C(=O)c2ccccc2NC1c1ccco1 (stereo unspecified),32.4*,-1.6,0.2,3.0,4429,6.6,39.4*,23.1*
COc1ccc(C(=O)N/C(=C\c2cn(C)c3ccccc23)C(=O)NCCCN2CCOCC2)cc1OC,6.1,20.5,2.2,-1.3,5181,0.2,.,.
C=CCNC(=O)c1cc(Cl)ccn1,-0.7,5.5,0.2,1.7,2071,1.5,.,.
COc1ccccc1-c1c(C#N)c(N)nc2c1CCc1ccccc1-2,42.0*,12.0,16.8,2.2,2576,-3.2,+,+
